# According to the supplement of paper PMC11732987, “Enantioselective OTUD7B fragment discovery through chemoproteomics screening and high-throughput optimisation” (Communications Chemistry, 2025):
# Unmarked numbers belong to inactive results.
# How the values were obtained:
# Experiment in all cases: log2 ratio of Biotin-Ahx-Ub-VS probe labelling (fragment/DMSO); higher = less target engagement (more negative = stronger competition), active = hit call of the paper (q ≤ 0.05, log2 ratio ≤ -1)
# Details in all cases: compound concentration: 200 uM; treatment time: 3 h
# UniProt O00507 = molecular target: UniProt O00507
# Method in brief: (§1)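 Labelled DUBs from HEK293T lysate were NeutrAvidin-enriched, digested with LysC and trypsin, and run by diaPASEF LC-MS/MS. Before that, each 495 µg sample in Tris/CHAPS/IGEPAL buffer with protease inhibitors was treated in triplicate with fragment at 200 µM or vehicle for 3 h, then with Biotin-Ahx-Ub-VS at 0.5 µM final for 1 h. Values are average log2 ratios of fragment over vehicle by unpaired t-test, based on global-median-normalised Spectronaut label-free quantities from proteins with ≥2 unique peptides.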
# UniProt P51784 = molecular target: UniProt P51784
# Method in brief: as §1
# UniProt Q5T2D3 = molecular target: T1, UniProt Q5T2D3
# T1 sequence (whole entry): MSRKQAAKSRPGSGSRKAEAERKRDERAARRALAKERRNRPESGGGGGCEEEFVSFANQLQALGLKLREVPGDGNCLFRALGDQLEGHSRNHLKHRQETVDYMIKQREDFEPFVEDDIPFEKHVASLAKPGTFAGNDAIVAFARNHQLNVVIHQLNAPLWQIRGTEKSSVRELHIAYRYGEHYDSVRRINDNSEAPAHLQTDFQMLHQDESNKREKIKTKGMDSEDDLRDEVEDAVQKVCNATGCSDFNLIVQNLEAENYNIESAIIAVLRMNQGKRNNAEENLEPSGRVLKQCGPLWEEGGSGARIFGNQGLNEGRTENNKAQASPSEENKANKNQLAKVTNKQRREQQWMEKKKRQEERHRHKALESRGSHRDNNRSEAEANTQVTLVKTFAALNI
# Method in brief: as §1
# UniProt Q8TE49 = molecular target: T2, UniProt Q8TE49
# T2 sequence (whole entry): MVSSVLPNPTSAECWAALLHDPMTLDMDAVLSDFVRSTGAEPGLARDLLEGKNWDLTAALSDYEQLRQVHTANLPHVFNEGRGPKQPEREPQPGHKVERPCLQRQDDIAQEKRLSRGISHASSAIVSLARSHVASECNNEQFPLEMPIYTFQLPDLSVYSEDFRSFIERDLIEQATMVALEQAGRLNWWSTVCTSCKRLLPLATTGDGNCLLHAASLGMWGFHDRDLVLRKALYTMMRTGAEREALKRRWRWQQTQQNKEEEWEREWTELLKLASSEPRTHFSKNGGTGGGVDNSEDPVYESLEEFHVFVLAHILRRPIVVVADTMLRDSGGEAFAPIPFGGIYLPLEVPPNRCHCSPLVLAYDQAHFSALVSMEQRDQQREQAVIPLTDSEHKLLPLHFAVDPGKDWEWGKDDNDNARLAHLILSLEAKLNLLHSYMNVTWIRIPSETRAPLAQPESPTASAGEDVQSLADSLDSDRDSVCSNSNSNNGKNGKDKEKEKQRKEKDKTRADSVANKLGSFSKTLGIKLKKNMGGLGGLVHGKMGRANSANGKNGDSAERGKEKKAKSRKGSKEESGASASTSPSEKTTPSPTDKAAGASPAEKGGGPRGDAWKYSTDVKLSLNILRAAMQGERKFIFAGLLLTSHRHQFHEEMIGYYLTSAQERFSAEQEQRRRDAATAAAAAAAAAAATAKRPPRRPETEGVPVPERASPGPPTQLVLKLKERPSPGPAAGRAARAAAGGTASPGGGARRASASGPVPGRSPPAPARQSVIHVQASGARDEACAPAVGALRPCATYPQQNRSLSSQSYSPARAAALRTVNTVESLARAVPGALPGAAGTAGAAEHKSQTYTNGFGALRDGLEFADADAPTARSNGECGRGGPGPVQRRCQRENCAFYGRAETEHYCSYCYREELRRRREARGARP
# Method in brief: as §1
# UniProt Q9P2H5 = molecular target: T3, UniProt Q9P2H5
# T3 sequence (whole entry): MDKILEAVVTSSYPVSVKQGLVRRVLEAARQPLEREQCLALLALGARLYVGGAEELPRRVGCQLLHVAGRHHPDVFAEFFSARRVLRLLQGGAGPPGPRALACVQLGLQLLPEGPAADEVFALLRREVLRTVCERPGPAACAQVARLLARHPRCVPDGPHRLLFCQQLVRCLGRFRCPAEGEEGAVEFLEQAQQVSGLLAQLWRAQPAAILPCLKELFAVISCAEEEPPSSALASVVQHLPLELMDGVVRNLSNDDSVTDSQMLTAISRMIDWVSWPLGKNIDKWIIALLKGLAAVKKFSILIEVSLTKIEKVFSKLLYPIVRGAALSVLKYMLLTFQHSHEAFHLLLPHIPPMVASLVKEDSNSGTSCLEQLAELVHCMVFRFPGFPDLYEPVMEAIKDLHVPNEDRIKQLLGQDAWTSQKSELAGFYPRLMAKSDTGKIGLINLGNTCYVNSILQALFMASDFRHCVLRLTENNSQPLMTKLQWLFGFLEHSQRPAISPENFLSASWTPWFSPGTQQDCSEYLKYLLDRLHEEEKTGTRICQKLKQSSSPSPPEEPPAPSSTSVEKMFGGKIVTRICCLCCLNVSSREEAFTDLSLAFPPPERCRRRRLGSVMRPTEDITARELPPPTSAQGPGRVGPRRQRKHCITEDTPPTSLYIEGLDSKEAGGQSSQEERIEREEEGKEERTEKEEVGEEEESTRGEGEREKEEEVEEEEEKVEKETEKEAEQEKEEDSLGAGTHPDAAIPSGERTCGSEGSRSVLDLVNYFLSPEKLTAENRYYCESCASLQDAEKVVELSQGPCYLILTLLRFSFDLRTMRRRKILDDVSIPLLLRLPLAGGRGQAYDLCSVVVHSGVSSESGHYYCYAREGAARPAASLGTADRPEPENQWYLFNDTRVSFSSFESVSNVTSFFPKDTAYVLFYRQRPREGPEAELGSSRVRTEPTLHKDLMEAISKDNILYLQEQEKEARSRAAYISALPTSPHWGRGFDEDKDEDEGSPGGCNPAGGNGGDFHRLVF
# Method in brief: as §1
# UniProt Q9UGI0 = molecular target: T4, UniProt Q9UGI0
# T4 sequence (whole entry): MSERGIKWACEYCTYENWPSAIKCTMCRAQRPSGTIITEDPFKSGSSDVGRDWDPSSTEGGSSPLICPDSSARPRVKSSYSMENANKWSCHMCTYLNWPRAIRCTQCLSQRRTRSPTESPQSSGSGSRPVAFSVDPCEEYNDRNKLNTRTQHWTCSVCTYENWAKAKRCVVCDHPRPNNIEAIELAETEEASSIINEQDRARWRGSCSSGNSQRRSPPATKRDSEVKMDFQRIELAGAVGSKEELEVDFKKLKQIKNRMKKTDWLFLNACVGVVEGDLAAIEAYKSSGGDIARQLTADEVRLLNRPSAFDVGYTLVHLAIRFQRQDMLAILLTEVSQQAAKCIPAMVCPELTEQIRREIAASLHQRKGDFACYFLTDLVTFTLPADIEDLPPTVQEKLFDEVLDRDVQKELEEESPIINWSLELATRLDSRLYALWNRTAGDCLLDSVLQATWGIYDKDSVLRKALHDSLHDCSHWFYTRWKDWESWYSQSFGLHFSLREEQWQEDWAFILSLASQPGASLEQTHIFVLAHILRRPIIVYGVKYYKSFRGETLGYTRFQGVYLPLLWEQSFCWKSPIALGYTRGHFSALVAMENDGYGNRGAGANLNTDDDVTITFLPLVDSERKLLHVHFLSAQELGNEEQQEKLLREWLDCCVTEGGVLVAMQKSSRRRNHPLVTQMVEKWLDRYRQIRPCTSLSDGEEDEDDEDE
# Method in brief: as §1
# YOD1 = molecular target: T5, YOD1 (UniProt Q5VVQ6)
# T5 sequence (whole entry): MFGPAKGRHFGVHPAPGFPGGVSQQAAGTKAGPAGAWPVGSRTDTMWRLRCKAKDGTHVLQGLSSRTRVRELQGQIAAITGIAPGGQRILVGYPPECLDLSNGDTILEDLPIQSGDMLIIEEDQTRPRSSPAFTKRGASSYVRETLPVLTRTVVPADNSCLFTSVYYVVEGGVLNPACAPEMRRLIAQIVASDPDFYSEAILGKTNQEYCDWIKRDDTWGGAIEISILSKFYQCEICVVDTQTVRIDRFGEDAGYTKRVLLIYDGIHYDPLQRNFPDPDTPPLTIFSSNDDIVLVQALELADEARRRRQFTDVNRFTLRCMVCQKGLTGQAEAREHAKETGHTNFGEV
# Method in brief: as §1
# Chain of UniProt P51784 (P51784 whole entry): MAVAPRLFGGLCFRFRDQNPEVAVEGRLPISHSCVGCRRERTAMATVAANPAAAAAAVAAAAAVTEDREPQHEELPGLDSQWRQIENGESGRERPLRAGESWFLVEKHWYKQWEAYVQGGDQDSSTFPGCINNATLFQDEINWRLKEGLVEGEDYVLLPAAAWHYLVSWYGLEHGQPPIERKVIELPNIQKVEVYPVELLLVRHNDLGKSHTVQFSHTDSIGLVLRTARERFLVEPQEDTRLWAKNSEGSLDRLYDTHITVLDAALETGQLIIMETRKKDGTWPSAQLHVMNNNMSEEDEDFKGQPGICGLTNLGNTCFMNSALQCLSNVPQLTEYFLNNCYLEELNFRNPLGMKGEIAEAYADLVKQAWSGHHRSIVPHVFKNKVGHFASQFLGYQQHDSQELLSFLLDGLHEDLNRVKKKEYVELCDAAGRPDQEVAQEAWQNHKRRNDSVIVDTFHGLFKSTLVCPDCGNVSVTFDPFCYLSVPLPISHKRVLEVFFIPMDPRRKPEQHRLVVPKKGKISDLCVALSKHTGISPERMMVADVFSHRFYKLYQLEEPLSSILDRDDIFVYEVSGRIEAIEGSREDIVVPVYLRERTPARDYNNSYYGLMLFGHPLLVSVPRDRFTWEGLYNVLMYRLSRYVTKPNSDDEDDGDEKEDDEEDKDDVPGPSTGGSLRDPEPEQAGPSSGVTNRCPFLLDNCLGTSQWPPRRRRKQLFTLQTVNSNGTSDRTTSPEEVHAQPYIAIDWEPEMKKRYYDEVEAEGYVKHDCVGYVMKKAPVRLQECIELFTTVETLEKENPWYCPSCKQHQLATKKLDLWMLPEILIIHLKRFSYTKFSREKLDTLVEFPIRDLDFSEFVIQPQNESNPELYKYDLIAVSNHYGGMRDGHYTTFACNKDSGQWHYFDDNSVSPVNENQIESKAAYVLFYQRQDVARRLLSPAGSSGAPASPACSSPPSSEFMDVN
# Chain of UniProt O00507 (O00507 whole entry, the tested form may be a part): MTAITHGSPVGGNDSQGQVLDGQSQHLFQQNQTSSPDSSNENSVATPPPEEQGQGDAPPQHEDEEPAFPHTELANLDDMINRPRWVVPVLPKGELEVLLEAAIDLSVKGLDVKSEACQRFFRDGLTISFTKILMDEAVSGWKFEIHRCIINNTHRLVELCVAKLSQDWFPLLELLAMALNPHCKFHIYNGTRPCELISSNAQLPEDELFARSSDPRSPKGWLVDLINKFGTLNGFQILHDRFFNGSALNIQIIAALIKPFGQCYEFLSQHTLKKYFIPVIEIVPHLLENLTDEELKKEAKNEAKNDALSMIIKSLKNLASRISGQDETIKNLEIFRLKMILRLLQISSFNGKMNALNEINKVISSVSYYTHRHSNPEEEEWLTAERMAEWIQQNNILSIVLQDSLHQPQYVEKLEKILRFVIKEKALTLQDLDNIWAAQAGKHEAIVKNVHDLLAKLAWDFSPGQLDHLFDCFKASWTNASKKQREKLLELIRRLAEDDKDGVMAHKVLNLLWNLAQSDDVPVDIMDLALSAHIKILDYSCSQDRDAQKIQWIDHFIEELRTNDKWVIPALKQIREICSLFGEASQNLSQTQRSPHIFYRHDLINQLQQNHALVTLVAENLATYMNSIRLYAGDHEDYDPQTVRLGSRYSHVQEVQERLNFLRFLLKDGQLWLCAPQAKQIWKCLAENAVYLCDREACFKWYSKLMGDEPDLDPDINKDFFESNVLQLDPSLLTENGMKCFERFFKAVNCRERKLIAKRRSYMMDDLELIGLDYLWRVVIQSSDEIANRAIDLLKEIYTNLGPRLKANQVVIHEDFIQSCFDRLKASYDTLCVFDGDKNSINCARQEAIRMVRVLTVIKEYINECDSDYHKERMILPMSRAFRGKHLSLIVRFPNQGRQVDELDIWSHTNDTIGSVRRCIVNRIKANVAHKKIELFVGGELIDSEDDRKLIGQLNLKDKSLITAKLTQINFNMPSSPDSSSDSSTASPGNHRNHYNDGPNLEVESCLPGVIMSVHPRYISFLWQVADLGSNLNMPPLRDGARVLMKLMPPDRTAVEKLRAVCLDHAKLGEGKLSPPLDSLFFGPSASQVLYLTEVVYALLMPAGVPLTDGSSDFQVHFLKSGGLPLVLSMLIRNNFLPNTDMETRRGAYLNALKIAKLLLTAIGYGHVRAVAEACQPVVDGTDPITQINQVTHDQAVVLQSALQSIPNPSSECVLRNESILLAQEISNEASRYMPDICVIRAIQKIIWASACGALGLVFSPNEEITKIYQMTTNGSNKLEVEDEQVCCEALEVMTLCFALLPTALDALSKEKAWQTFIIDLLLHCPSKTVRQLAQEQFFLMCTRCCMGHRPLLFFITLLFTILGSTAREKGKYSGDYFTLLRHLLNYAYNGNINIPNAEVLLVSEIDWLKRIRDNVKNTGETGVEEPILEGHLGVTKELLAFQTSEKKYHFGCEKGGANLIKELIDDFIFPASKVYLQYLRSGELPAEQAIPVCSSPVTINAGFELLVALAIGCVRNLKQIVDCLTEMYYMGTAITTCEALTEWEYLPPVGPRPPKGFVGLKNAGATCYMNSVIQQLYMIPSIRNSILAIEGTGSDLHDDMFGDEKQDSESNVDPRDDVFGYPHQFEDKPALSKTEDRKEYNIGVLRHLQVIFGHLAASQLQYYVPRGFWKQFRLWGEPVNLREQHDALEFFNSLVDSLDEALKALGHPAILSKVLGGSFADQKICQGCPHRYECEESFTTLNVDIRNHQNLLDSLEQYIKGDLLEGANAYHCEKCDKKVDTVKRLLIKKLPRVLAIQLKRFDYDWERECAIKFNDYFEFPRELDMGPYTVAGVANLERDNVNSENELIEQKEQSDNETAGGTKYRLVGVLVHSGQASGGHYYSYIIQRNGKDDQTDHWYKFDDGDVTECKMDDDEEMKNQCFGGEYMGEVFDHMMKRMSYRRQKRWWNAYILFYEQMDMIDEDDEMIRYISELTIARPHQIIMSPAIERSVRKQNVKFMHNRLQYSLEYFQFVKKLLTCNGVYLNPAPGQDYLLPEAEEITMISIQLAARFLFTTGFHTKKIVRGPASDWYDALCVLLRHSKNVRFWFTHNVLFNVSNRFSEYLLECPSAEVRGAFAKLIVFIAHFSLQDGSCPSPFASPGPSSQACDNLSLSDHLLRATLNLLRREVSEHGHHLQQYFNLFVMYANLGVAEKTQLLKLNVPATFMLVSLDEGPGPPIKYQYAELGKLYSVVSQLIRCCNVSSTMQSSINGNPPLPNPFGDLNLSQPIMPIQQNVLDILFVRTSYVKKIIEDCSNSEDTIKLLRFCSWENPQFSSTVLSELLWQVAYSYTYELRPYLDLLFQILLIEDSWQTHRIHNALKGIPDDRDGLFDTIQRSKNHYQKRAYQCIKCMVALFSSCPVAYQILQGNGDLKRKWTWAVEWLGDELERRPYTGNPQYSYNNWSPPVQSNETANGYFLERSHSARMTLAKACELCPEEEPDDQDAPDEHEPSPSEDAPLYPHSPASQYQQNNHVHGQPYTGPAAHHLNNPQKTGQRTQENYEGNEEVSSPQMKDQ
SMILES,log2 ratio of Biotin-Ahx-Ub-VS probe labelling (UniProt O00507),log2 ratio of Biotin-Ahx-Ub-VS probe labelling (UniProt P51784),log2 ratio of Biotin-Ahx-Ub-VS probe labelling (UniProt Q5T2D3),log2 ratio of Biotin-Ahx-Ub-VS probe labelling (UniProt Q8TE49),log2 ratio of Biotin-Ahx-Ub-VS probe labelling (UniProt Q9P2H5),log2 ratio of Biotin-Ahx-Ub-VS probe labelling (UniProt Q9UGI0),log2 ratio of Biotin-Ahx-Ub-VS probe labelling (YOD1)
O=C(CCl)NCC1(c2ccccc2)CC1,0.153,0.117,-0.0752,-0.408,-0.071,-1.08 (active),0.0857
O=C(CCl)N1CCOC2(CCC2)CC1,-0.268,-0.147,-0.0132,-0.472,-0.184,-1.19 (active),-0.0502
Cc1ccc2nnc(CNC(=O)CCl)n2c1,0.487,-0.0917,-0.119,-0.36,-0.342,0.244,0.241
C#Cc1cccc(NC(=O)CCl)c1,0.0122,-0.102,-0.121,-0.872,-0.252,-1.01 (active),0.0347
CCN(C(=O)CCl)C1CCCCC1,0.476,0.0309,-0.00741,-0.32,-0.0524,0.069,0.333
O=C(CCl)N1CCc2ccccc2C(O)C1 (centres undefined),-0.255,-0.0328,-0.418,-0.836,0.153,-1.86 (active),-0.325
O=C(CCl)NCCc1ccc(F)cc1,-0.114,0.00457,0.0738,-0.0633,0.297,-0.491,0.0794
